Laboratory results as given in PMC7862700, “An all-to-all approach to the identification of sequence-specific readers for epigenetic DNA modifications on cytosine”.

Experiments:
Experiment in all cases: DAPPL (digital affinity profiling via proximity ligation, sequencing); 10 mM Tris-HCl pH 7.5, 50 mM NaCl, 1 mM DTT, 4% glycerol, room temperature, 30 min; GST-TFs on glutathione beads, 16-mer random dsDNA library, 0.1% formaldehyde crosslink after washing; high values mean tight binding
FLI1 = molecular target: T1, FLI1 (Homo sapiens, UniProt Q01543 1-452); conditions: protein: recombinant; tags: N-terminal GST; dsDNA, one strand shown
T1 sequence: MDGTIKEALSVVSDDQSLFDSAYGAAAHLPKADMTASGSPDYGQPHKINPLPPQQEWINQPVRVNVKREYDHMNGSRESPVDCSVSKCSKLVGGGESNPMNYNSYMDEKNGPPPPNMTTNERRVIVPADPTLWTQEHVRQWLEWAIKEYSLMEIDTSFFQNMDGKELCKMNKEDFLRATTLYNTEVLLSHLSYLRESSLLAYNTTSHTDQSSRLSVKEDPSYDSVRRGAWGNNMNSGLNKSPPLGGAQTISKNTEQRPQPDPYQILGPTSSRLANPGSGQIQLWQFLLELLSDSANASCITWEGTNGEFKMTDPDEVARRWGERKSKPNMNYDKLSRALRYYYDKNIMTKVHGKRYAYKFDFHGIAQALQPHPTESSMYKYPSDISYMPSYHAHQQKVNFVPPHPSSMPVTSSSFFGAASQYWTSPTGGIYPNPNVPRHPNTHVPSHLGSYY
Summary of the method: (§1)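 Human transcription factors carrying a GST fusion were produced in yeast, bound to glutathione beads, tagged with DNA barcodes and pooled together with a tag-only sample. Each pool was held with 200 nmole of a random double-stranded 16-mer DNA library in Tris/NaCl/DTT/glycerol buffer for 30 min at room temperature, then washed, crosslinked in 0.1% formaldehyde, proximity-ligated with BsaI/T4 ligase (1 h, 37 °C), PCR-amplified and sequenced on an Illumina NextSeq500. Binding signal is the read frequency of each hexamer for a given factor divided by its frequency in the tag-only sample.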

ELK1 = molecular target: T2, ELK1 (Homo sapiens, UniProt P19419 1-428); conditions: protein: recombinant; tags: N-terminal GST; dsDNA, one strand shown
T2 sequence: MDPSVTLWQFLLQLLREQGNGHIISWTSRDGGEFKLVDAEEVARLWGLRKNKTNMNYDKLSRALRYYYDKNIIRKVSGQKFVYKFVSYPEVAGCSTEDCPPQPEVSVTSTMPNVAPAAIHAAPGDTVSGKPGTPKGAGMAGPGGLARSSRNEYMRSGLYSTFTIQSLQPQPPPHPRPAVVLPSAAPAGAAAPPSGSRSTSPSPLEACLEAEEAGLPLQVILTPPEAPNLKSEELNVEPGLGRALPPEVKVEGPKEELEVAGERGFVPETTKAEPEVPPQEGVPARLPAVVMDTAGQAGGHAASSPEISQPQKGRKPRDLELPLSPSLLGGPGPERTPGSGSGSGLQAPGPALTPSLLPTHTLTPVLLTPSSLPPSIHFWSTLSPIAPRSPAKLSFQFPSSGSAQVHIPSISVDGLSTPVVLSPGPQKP
Summary of the method: as §1

GABPA = molecular target: T3, GABPA (Homo sapiens, UniProt Q06546 1-454); conditions: protein: recombinant; tags: N-terminal GST; dsDNA, one strand shown
T3 sequence: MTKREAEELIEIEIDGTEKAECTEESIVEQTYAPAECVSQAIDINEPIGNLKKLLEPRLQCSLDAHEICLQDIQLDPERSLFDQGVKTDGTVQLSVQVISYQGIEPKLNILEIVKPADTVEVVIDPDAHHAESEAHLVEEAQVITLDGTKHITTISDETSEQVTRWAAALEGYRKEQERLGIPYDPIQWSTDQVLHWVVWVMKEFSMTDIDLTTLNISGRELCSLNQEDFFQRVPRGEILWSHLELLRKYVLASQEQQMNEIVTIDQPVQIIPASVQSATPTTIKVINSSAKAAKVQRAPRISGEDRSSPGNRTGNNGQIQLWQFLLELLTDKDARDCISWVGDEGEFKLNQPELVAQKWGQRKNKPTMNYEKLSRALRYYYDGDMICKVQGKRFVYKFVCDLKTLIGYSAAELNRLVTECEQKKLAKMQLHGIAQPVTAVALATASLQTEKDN
Summary of the method: as §1

ERG = molecular target: T4, ERG (Homo sapiens, UniProt P11308 1-479); conditions: protein: recombinant; tags: N-terminal GST; dsDNA, one strand shown
T4 sequence: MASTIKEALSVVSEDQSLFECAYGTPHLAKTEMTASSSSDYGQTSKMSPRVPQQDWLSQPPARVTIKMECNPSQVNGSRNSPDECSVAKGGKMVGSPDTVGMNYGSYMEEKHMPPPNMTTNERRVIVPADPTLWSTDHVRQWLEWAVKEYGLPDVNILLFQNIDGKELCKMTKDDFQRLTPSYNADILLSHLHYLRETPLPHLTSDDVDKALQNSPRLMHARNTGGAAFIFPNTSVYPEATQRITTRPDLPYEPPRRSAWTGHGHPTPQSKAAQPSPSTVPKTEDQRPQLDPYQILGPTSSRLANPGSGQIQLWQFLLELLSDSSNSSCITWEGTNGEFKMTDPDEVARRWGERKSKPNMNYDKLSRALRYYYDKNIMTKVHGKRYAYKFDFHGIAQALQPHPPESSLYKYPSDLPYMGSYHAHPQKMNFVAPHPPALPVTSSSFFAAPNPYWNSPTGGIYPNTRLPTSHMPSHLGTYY
Summary of the method: as §1

ELF1 = ELF1 (Homo sapiens, UniProt P32519 1-619); conditions: protein: recombinant; tags: N-terminal GST; dsDNA, one strand shown
Sequence of ELF1 (P32519 whole entry): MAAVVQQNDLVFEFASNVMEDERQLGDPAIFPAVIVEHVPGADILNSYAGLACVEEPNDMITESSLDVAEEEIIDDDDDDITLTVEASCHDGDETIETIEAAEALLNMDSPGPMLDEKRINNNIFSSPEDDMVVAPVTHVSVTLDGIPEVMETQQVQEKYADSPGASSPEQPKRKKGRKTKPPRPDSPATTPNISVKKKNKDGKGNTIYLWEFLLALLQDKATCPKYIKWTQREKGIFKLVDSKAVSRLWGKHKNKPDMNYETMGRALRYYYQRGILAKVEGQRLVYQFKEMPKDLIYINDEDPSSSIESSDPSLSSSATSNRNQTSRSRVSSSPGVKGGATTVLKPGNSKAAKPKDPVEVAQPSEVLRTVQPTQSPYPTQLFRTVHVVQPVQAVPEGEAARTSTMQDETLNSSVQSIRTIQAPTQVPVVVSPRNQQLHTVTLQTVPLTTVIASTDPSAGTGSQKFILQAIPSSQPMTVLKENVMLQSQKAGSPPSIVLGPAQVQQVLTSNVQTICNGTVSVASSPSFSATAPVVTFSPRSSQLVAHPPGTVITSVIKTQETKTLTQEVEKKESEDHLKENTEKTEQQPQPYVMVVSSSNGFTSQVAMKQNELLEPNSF
Summary of the method: as §1

EHF = molecular target: T5, EHF (Homo sapiens, UniProt Q9NZC4 1-300); conditions: protein: recombinant; tags: N-terminal GST; dsDNA, one strand shown
T5 sequence: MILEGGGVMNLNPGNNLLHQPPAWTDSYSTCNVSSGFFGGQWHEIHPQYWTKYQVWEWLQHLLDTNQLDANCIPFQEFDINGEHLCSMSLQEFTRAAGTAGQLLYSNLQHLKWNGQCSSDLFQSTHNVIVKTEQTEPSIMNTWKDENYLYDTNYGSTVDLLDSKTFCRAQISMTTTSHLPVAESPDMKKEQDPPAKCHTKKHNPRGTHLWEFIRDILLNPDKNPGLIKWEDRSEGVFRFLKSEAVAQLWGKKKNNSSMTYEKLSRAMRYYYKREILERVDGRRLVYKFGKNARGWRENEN
Summary of the method: as §1

SPI1 = SPI1 (Homo sapiens, UniProt P17947 1-270); conditions: protein: recombinant; tags: N-terminal GST; dsDNA, one strand shown
Summary of the method: as §1

SPIB = SPIB (Homo sapiens, UniProt Q01892 1-262); conditions: protein: recombinant; tags: N-terminal GST; dsDNA, one strand shown
Sequence of SPIB (Q01892 whole entry): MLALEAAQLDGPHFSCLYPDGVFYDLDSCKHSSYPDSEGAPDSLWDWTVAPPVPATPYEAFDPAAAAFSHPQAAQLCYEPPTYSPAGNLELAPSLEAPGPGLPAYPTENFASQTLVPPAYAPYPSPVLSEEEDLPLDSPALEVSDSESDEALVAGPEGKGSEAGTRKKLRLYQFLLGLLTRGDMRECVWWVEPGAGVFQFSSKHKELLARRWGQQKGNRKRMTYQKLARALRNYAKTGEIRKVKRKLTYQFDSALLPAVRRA
Summary of the method: as §1

ELK3 = molecular target: T6, ELK3 (Homo sapiens, UniProt P41970 1-407); conditions: protein: recombinant; tags: N-terminal GST; dsDNA, one strand shown
T6 sequence: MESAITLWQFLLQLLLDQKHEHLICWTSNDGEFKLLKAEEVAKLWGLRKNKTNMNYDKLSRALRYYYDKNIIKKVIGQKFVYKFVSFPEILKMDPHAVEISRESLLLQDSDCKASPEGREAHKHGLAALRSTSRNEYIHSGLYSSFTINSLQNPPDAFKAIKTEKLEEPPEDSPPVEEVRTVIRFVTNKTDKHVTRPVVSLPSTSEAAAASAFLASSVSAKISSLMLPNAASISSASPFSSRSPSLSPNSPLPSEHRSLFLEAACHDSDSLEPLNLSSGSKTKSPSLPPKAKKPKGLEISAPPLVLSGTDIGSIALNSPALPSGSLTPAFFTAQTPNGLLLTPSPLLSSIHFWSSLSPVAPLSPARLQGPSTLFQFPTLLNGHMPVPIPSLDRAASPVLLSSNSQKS
Summary of the method: as §1

FEV = molecular target: T7, FEV (Homo sapiens, UniProt Q99581 1-238); conditions: protein: recombinant; tags: N-terminal GST; dsDNA, one strand shown
T7 sequence: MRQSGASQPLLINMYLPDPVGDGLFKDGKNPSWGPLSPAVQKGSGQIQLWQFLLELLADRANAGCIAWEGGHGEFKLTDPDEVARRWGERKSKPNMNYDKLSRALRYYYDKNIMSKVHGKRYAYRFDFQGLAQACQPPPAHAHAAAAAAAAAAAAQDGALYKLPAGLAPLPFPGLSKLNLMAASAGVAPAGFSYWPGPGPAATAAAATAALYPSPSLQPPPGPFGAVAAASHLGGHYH
Summary of the method: as §1

ETV5 = ETV5 (Homo sapiens, UniProt P41161 1-510); conditions: protein: recombinant; tags: N-terminal GST; dsDNA, one strand shown
Sequence of ETV5 (P41161 whole entry): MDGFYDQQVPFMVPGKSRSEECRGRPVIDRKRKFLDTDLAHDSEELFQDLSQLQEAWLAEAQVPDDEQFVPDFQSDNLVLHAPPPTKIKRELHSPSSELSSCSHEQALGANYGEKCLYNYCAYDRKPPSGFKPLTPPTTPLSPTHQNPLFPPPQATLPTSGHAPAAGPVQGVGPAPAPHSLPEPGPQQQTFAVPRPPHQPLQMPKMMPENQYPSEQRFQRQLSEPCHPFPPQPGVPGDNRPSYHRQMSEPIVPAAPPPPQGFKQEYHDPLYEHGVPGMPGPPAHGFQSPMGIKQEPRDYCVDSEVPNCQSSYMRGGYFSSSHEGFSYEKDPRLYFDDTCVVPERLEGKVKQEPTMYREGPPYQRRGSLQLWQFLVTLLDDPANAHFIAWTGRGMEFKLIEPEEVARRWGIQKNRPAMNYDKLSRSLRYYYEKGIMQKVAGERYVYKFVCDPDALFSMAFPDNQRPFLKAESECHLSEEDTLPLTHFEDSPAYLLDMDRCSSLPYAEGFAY
Summary of the method: as §1

HSF1 = HSF1 (Homo sapiens, UniProt Q00613 1-529); conditions: protein: recombinant; tags: N-terminal GST; chain copies: 3; dsDNA, one strand shown
Sequence of HSF1 (Q00613 whole entry): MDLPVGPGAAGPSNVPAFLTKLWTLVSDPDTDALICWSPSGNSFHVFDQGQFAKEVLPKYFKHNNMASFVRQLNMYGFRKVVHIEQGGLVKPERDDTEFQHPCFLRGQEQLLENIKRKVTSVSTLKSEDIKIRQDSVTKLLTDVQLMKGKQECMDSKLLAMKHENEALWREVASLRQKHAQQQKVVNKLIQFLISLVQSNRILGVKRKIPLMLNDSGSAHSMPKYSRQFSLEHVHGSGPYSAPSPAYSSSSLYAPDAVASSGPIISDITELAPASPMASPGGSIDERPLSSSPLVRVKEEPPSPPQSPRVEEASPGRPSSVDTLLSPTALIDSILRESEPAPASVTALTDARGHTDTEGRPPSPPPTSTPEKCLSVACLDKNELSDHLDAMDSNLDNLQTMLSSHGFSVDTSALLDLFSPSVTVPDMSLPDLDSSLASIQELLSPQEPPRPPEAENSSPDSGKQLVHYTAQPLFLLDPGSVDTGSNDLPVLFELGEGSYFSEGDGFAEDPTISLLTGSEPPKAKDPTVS
Summary of the method: as §1

SPIC = molecular target: T8, SPIC (Homo sapiens, UniProt Q8N5J4 1-248); conditions: protein: recombinant; tags: N-terminal GST; dsDNA, one strand shown
T8 sequence: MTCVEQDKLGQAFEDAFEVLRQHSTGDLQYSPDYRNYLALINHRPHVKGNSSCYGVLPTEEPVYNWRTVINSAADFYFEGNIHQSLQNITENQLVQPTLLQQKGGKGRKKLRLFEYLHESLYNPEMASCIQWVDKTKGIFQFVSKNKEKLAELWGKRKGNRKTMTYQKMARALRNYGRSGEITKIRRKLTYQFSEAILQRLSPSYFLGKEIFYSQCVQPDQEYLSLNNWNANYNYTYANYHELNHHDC
Summary of the method: as §1

ELF4 = ELF4 (Homo sapiens, UniProt Q99607 1-663); conditions: protein: recombinant; tags: N-terminal GST; dsDNA, one strand shown
Sequence of ELF4 (Q99607 whole entry): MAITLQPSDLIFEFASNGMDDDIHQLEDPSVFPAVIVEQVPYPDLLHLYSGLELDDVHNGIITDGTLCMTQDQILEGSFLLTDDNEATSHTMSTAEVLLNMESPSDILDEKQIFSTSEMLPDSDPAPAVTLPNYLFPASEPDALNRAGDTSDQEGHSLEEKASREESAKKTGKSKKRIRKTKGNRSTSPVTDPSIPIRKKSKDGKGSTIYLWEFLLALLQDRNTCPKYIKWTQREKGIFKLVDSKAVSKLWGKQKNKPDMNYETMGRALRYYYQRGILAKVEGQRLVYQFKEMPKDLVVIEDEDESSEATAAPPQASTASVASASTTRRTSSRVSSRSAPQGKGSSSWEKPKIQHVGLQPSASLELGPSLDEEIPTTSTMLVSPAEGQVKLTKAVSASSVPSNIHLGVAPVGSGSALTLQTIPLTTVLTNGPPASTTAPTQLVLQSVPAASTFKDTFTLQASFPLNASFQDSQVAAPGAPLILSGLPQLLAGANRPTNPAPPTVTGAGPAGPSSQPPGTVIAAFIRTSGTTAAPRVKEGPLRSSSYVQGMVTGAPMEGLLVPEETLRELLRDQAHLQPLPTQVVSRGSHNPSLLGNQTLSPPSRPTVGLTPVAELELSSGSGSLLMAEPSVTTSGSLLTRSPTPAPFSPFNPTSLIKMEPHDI
Summary of the method: as §1

ELK4 = molecular target: T9, ELK4 (Homo sapiens, UniProt P28324-2 1-405); conditions: protein: recombinant; tags: N-terminal GST; dsDNA, one strand shown
T9 sequence: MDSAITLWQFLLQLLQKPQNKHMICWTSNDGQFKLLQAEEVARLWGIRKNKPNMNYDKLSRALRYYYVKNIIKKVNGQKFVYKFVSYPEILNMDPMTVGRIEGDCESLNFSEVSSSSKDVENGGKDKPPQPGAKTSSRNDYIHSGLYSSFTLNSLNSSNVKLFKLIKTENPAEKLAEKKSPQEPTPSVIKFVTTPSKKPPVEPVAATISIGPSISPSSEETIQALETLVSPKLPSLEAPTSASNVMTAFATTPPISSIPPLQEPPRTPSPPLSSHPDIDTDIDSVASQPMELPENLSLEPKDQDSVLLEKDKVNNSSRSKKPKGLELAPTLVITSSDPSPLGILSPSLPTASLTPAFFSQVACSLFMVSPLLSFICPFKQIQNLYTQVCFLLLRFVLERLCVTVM
Summary of the method: as §1

ETV2 = molecular target: T10, ETV2 (Homo sapiens, UniProt O00321 1-342); conditions: protein: recombinant; tags: N-terminal GST; dsDNA, one strand shown
T10 sequence: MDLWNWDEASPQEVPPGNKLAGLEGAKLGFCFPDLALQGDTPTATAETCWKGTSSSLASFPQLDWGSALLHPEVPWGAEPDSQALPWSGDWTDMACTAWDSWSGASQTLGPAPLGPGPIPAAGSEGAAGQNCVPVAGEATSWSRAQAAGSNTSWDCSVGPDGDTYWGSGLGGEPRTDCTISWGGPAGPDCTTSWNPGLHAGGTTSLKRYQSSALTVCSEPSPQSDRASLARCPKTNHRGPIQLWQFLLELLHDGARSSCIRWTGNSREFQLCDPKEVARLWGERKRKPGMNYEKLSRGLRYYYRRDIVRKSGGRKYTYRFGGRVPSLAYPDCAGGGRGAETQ
Summary of the method: as §1

ELF3 = molecular target: T11, ELF3 (Homo sapiens, UniProt P78545 1-371); conditions: protein: recombinant; tags: N-terminal GST; dsDNA, one strand shown
T11 sequence: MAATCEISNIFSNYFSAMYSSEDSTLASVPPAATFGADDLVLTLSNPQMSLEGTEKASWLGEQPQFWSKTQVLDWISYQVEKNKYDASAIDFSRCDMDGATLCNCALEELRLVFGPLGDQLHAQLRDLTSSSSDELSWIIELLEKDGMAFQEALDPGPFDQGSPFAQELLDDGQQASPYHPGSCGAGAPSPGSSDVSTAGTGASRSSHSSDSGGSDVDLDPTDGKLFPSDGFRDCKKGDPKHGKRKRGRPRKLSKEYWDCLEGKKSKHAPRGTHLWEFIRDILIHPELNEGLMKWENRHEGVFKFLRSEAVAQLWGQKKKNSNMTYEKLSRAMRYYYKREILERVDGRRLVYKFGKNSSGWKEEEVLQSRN
Summary of the method: as §1

CRX = CRX (Homo sapiens, UniProt O43186 1-299); conditions: protein: recombinant; tags: N-terminal GST; dsDNA, one strand shown
Sequence of CRX (O43186 whole entry): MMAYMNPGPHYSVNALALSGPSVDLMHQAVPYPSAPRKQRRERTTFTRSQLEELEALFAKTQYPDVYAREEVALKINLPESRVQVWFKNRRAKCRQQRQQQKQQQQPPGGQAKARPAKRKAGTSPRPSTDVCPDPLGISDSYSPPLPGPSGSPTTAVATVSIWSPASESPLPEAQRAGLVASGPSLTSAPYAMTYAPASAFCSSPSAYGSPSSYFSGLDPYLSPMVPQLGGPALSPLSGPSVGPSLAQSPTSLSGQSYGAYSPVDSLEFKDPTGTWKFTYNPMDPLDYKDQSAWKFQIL
Summary of the method: as §1

ETV1 = ETV1 (Homo sapiens, UniProt P50549 1-477); conditions: protein: recombinant; tags: N-terminal GST; dsDNA, one strand shown
Sequence of ETV1 (P50549 whole entry): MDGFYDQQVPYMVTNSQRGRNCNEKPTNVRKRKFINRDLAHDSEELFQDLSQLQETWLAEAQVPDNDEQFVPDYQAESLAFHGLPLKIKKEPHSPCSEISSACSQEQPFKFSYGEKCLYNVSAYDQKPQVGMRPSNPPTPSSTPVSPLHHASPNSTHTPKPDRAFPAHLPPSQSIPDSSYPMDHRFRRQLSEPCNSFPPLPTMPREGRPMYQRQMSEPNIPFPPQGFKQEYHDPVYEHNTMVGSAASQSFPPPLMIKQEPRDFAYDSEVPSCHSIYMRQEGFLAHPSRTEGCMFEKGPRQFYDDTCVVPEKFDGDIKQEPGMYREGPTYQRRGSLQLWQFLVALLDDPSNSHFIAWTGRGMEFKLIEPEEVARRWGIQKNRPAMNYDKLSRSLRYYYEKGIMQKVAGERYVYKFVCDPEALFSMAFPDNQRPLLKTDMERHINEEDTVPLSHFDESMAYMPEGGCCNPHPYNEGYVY
Summary of the method: as §1

GATCTC
binding signal (FLI1): 1.43 fold enrichment (6-mer frequency, TF over GST control)
binding signal (ELK1): 1.19 fold enrichment (6-mer frequency, TF over GST control)
binding signal (GABPA): 1.16 fold enrichment (6-mer frequency, TF over GST control)
binding signal (ERG): 1.2 fold enrichment (6-mer frequency, TF over GST control)
binding signal (ELF1): 1.27 fold enrichment (6-mer frequency, TF over GST control)
binding signal (EHF): 1.42 fold enrichment (6-mer frequency, TF over GST control)
binding signal (SPI1): 1.28 fold enrichment (6-mer frequency, TF over GST control)
binding signal (SPIB): 1.25 fold enrichment (6-mer frequency, TF over GST control)
binding signal (ELK3): 1.23 fold enrichment (6-mer frequency, TF over GST control)
binding signal (FEV): 1.2 fold enrichment (6-mer frequency, TF over GST control)
binding signal (ETV5): 1.27 fold enrichment (6-mer frequency, TF over GST control)
binding signal (HSF1): 1.42 fold enrichment (6-mer frequency, TF over GST control)
binding signal (SPIC): 1.26 fold enrichment (6-mer frequency, TF over GST control)
binding signal (ELF4): 1.3 fold enrichment (6-mer frequency, TF over GST control)
binding signal (ELK4): 1.22 fold enrichment (6-mer frequency, TF over GST control)
binding signal (ETV2): 1.3 fold enrichment (6-mer frequency, TF over GST control)
binding signal (ELF3): 1.23 fold enrichment (6-mer frequency, TF over GST control)
binding signal (CRX): 1.46 fold enrichment (6-mer frequency, TF over GST control)
binding signal (ETV1): 1.35 fold enrichment (6-mer frequency, TF over GST control)
